The text below walks through data of publication PMC4336329 (PLoS ONE, 2015).

Structures are written as SMILES. In all, about 310,000 compounds went through this assay and about 14,000 (4.5%) showed an effect of 50% or more. Effects have a minus sign here. Only a selection was taken, and strong results are over-represented in it overall.
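Further: peak tail current of the secondary pulse compared with the same well before compound.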

The test deals with human ether-à-go-go-related gene (hERG) potassium channel (human, UniProt Q12809). Put plainly: primary screen, population patch clamp on CHO cells stably expressing hERG; higher = less effect of the substance.
Sequence of human ether-à-go-go-related gene (hERG) potassium channel (Q12809 whole entry, looked up): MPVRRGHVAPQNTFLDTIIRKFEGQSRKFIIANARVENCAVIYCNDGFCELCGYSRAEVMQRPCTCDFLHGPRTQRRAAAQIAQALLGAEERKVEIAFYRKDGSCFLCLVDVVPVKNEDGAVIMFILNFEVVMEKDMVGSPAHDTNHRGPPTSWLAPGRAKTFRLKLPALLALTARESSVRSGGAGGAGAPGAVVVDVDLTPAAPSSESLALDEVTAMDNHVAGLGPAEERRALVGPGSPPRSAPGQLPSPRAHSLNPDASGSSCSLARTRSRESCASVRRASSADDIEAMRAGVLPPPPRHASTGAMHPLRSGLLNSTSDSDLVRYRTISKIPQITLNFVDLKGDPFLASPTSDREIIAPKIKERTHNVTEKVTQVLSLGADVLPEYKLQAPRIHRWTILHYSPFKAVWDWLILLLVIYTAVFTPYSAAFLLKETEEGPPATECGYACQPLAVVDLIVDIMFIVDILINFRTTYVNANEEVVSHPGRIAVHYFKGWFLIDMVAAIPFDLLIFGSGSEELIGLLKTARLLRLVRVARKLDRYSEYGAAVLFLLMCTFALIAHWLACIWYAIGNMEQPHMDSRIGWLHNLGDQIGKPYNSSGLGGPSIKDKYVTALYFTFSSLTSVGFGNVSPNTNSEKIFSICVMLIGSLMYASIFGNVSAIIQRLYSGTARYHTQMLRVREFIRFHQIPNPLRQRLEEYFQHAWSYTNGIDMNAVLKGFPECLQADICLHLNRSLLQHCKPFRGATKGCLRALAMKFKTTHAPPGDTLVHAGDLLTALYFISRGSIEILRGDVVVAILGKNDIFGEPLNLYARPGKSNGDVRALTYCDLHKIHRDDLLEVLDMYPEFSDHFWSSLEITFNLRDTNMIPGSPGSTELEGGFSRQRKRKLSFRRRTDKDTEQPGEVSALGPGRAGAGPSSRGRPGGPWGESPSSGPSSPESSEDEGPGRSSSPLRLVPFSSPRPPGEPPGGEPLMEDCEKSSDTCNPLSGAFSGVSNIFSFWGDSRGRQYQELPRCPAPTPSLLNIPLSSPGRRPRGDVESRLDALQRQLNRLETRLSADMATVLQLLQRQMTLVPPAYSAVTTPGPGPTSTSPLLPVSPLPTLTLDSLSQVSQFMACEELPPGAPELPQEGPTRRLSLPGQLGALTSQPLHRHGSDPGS
For the molecule `CCC(=O)NCc1ccc2[nH]c(C)cc2c1`, the “hERG current change (%, negative = inhibition) at 10uM” value is recorded as 37%. As to `Cc1c(C(=O)NCC(c2ccco2)N(C)C)oc2c(Cl)cccc12` (stereo not shown), the “hERG current change (%, negative = inhibition) at 10uM” value came out at -36.9%.

Consider `CCNC(=O)CSc1nnc(-c2cc(-c3ccc(Cl)cc3)nc3ccccc23)o1`, for which the “hERG current change (%, negative = inhibition) at 10uM” value is -82.3%. As for `CN1CCN(Cc2cn(C)c3ccccc23)CC1CCO` (stereo not shown), the figure is 25.5%; as for `COc1ccc(NC(=O)CN2CCN(CC(=O)Nc3ccc4c(c3)OCO4)CC2)cc1`, -78.1%; as for `COc1ccc(NP(=O)(Oc2ccc(Cl)cc2)Oc2ccc(Cl)cc2)cc1OC`, -16.6%.

In the case of `C=CCc1cccc(CNc2ccc(S(=O)(=O)Nc3nccnc3OC)cc2)c1O`, the “hERG current change (%, negative = inhibition) at 10uM” value turned out to be -9.98%. On to `O=C(NCCS(=O)(=O)N1CCN(c2ccccc2)CC1)C1CC(=O)N(c2ccc(F)cc2)C1` (stereo not shown), for which the “hERG current change (%, negative = inhibition) at 10uM” value stood at -1.02%. As for `CN(C)C(=O)c1ccccc1Sc1ccc(Cl)cc1Cl`, the figure is -70.4%. As for `COC(=O)c1c(C(=O)OC)c2cc(C)ccn2c1Cl`, the figure is -24.9%; as for `O=C(Nc1ccc(Br)cc1Cl)c1cnccn1`, 5.88%; as for `O=C(/C=C/c1ccccc1[N+](=O)[O-])NCCCn1ccnc1`, 2.43%. As for `O=C(COC(=O)c1ccc(F)c(S(=O)(=O)N2CCOCC2)c1)c1ccc(Cl)cc1`, the figure is -31.1%. In the case of `CS(=O)(=O)Nc1cccc(C2=NN(S(=O)(=O)c3ccccc3)C(c3ccco3)C2)c1` (stereo not shown), the “hERG current change (%, negative = inhibition) at 10uM” value is -29.9%. With `O=C(c1ccccc1)N1CCN(Cc2c[nH]c3ccccc23)CC1` the figure was -16.4%. As for `OCC1(Cc2cccc(F)c2)CCN(Cc2ccc3cccc(F)c3n2)CC1`, the figure is -64.7%; as for `C=CCN1C[C@@H](C)N(C(c2ccc(C(=O)N(CC)CC)cc2)c2cccc(OC)c2)C[C@@H]1C` (stereo partly shown), -65.3%; as for `Cc1ccc(S(=O)(=O)N2CCN(c3ccccc3)CC2)cc1`, 13%. As for `COc1ccc(-n2c(SCC(=O)NCCCN3CCCC3=O)nnc2C(C)N2CCCCC2)cc1` (stereo not shown), the figure is 43.4%; as for `CCCC(=O)Nc1ccc2c(c1)nc(CN1CCCCC1)n2C`, 2.55%; as for `O=C(Nc1ccc(F)c(Cl)c1)c1cccnc1`, -65.9%. Consider `CC(=O)N1CCN(CCN=CC2=C(O)CC(c3ccc(Cl)cc3)CC2=O)CC1` (stereo not shown), for which the “hERG current change (%, negative = inhibition) at 10uM” value was determined as -15.7%. With `N#Cc1ccc(CSc2ccc(S(=O)(=O)N3CCCC3)cn2)cc1` the figure was -67.2%; with `CCCCNCCOc1ccccc1-c1ccccc1.O=C(O)C(=O)O`, -28.2%. With `Nc1c(N=O)c(=O)[nH]c(=O)n1-c1ccccc1` the figure was 10.2%; with `Br.COc1ncnc2c1N=C1CC(C)(C)CC(N)=C1S2`, -10.4%.

With `C(#CCN1CCCC1)CC(c1ccccc1)c1ccccc1.Cl`, the “hERG current change (%, negative = inhibition) at 10uM” value is reported as -50.5%. With `CCc1csc(CCNC(=O)C2CCC(=O)N(CCc3cccc(F)c3)C2)n1` (stereo not shown) the figure was -13.4%; with `Cn1c(CN2CCOCC2)nc2cc(NC(=O)c3ccc(F)cc3)ccc21`, -12.5%. With `Cc1cc(N2CCCC(C(=O)Nc3ccc4c(c3)CCC4)C2)n2ncnc2n1` (stereo not shown) the figure was -57.2%; with `Cc1cc(C)c(C(=O)OCC(=O)NC(=O)c2ccccc2)c(C)c1`, 11.9%; with `CN(CC(=O)Nc1ccc(Cl)c(Cl)c1)Cc1nnc(-c2ccc(F)cc2)o1`, -63.3%. As for `C[C@H](NCCc1ccc(O)cc1)[C@H](O)c1ccc(O)cc1.Cl`, the “hERG current change (%, negative = inhibition) at 10uM” value is 6.27%. Turning to `O=C(c1ccccc1)c1cn[nH]c1-c1ccccc1O`, the “hERG current change (%, negative = inhibition) at 10uM” value is listed as 5.65%. As for `O=C(NCCc1ccccc1)C(=S)N1CCCCC1`, the “hERG current change (%, negative = inhibition) at 10uM” value was 9.48%.

For the molecule `Oc1oc(-c2ccccc2)nc1/C=N/c1nccs1`, the “hERG current change (%, negative = inhibition) at 10uM” value was determined as 13.1%. On to `Clc1ccc(CSc2nnc(-c3cccnc3)n2Cc2ccco2)c(Cl)c1`, for which the “hERG current change (%, negative = inhibition) at 10uM” value is -68.7%. Turning to `O=C(CN(C(=O)c1csnn1)c1cccc(F)c1)NCc1ccc2c(c1)OCO2`, the “hERG current change (%, negative = inhibition) at 10uM” value was -7.22%. As for `c1ccc(C2Nc3cccc4cccc(c34)N2)cc1`, the figure is 14%; as for `COCCn1c(N)c(C(=O)NCC2CCCO2)c2nc3ccccc3nc21` (stereo not shown), -7.66%.

`OCC1(CCOc2ccccc2)CCN(Cc2cc(Cl)ccc2O)CC1`: the “hERG current change (%, negative = inhibition) at 10uM” value is -24.7%.

`CCOC(=O)C1C(c2ccccc2O)NC(=O)NC1(O)C(F)(F)F` (stereo not shown): the “hERG current change (%, negative = inhibition) at 10uM” value was found to be 16.9%.

In the case of `Cc1ccc2oc(C(=O)N(Cc3ccc(N(C)C)cc3)CC3CCCO3)c(C)c2c1` (stereo not shown), the “hERG current change (%, negative = inhibition) at 10uM” value came out at -14.8%. With `Cl.OC(COc1ccc2c(c1)OCO2)CN1CCCC1` (stereo not shown) the figure was 5.48%; with `Cc1cc(OCC(=O)N2CCC(C(=O)O)(c3ccccc3)CC2)c2c(C)cc(=O)oc2c1`, 11.6%; with `COc1ccc(-c2cn(CCN)c(-c3ccncc3)n2)cc1`, 5.87%.

In the case of `Fc1cccc(Cl)c1-c1nnc2ccc(C(F)(F)F)cn12`, the “hERG current change (%, negative = inhibition) at 10uM” value is given as 10.9%. For the molecule `Cc1c(NS(=O)(=O)c2ccc(Cl)c(C(=O)OC(C)C(=O)N3CCOCC3)c2)c(=O)n(-c2ccccc2)n1C` (stereo not shown), the “hERG current change (%, negative = inhibition) at 10uM” value turned out to be 5.07%.

With `O=C(O)CCCC(=O)Nc1cccc(-c2nc3ccccc3[nH]2)c1`, the “hERG current change (%, negative = inhibition) at 10uM” value is given as 34.1%.
